# From PubChem
# SRC2 TRFRET art: counter-screen for PPARgamma SRC-2 recruitment agonists: TR-FRET artefact; TR-FRET ratio at 8 µM; AID 1049; 200,000 compounds, 0.4% hits; hits give high values
# PPARg SRC3 recr: agonists of human PPARgamma SRC-3 coactivator recruitment. 200,000 compounds, 0.26% hits. activation, % at 8 µM. biochemical PPARgamma/SRC-3 coactivator recruitment assay. P37231; in the data active = activation above about 23%;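 also: 0% = DMSO and 100% = reference agonist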
# Target sequence (P37231 whole entry, looked up): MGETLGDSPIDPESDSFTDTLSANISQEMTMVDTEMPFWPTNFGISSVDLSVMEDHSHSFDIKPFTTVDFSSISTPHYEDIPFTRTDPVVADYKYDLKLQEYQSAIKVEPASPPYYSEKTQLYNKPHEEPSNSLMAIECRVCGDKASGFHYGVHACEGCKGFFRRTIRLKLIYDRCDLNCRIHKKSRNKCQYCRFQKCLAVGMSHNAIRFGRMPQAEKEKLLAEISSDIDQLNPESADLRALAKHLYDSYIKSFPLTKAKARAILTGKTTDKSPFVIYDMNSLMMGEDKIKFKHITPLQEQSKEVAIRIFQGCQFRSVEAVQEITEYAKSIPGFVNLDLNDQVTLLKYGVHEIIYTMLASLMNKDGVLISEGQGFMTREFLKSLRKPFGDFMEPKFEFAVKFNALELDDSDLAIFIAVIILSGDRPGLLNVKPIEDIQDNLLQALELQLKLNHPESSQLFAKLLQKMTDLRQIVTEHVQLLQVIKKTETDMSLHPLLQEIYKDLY
# SRC3 TRFRET art: TR-FRET artefact, counter-screen to PPARgamma/SRC-3 agonist assay; 99,000 compounds, 0.39% hits; PPARgamma/SRC-3 format; hits give high values; AID 1048; TR-FRET ratio at 8 µM
# PPARg SRC2 recr: agonists of SRC-2 recruitment by human PPARgamma. PPARgamma LBD-SRC-2 recruitment, biochemical. 200,000 compounds, 0.34% hits. activation, % at 8 µM. P37231; in the data active = activation above about 22%;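 also: 0% = vehicle and 100% = reference agonist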
# SRC1 TRFRET art: TR-FRET artefact, counter-screen to PPARgamma/SRC-1 agonist assay; TR-FRET detection artefact counter-screen, emission ratio; hits give high values; TR-FRET ratio at 8 µM; 99,000 compounds, 0.34% hits; AID 1051; in the data active = TR-FRET ratio above about 2300
# PPARg SRC-1 ag: promotes SRC-1 coactivator recruitment by human PPARgamma. P37231. PPARgamma-SRC-1 coactivator recruitment biochemical assay. activation, % at 8 µM. 200,000 compounds, 0.41% hits. AID 631; in the data active = activation above about 19%;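 also: 0% = DMSO and 100% = reference agonist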
# An asterisk follows results filed as active; nt = not tested or not shown. In the library only some 0.9% were active in any assay of this set; here they are far more common. Rule as the data show it, unless noted: active = TR-FRET ratio above about 2000; inactive = the rest.
SMILES,SRC2 TRFRET art,PPARg SRC3 recr,SRC3 TRFRET art,PPARg SRC2 recr,SRC1 TRFRET art,PPARg SRC-1 ag
O=C(c1ccco1)N1CCN(CCCCOc2ccc(F)cc2)CC1,1688,0,1770,-1,1857,4
O=C(CSc1nc2cc(Cl)ccc2c(=O)n1Cc1ccco1)Nc1ccc(S(=O)(=O)N2CCOCC2)cc1,2029*,6,2505*,-3,2098,6
O=C1CC(=O)N2N=C(c3ccc([N+](=O)[O-])cc3)SC2=N1,1252,-5,1371,3,1799,0
Cc1nc(N2CCCCC2)c2c(C)c(C(=O)Nc3cccc(C(F)(F)F)c3)sc2n1,1762,12,2057*,14,2255,7
CN(C)S(=O)(=O)c1cccc(NC(=O)COC(=O)c2cc(-c3cccc(Br)c3)nc3ccccc23)c1,2575*,26*,3725*,8,2585*,4
COc1cccc(OCc2nc3c4cnn(-c5ccccc5)c4ncn3n2)c1,1589,7,nt,3,nt,10
Cc1ccsc1/C=N/n1c(-c2ccccn2)n[nH]c1=S,1698,4,1678,13,1974,8
CCS(=O)(=O)N1CCN(C2CCC(c3ccccc3)CC2)CC1 (configuration not stated),1733,3,nt,2,nt,20*
COc1ccc(-c2nc(S(=O)(=O)c3ccccc3)c(N3CCOCC3)o2)cc1,1502,0,1343,6,1614,4
COc1ccc(/C=C2\N=C(SC)NC2=O)cc1,1784,16,nt,22*,nt,4
O=C1COc2ccc(C(=O)COC(=O)C3CCN(S(=O)(=O)c4cccs4)CC3)cc2N1,1626,17,nt,12,nt,10
Cc1ccc(CNC(=O)COc2ccc(C(=O)c3ccc(F)cc3)cc2)cc1,1529,-2,1604,5,2702*,39*
Cc1cccc(N2C(=O)CC(Sc3nc(C)cc(C)n3)C2=O)c1 (configuration not stated),1638,2,nt,6,nt,-5
O=C(C1=C[C@H](C2CCCCC2)C[C@H](OCCCCO)O1)N1CCN(Cc2ccccc2)CC1,1464,0,1583,5,1896,0
CCCCSc1nnc([C@H](C)NC(=O)OC(C)(C)C)o1,2298*,-7,nt,39*,nt,1
COCCn1c(=NC(=O)c2cc(-c3cccs3)nc3ccccc23)sc2cc(S(N)(=O)=O)ccc21,1698,1,1939,3,1979,5
C=COC(=O)CSc1nc(-c2cccs2)ccc1C#N,2052*,9,nt,19,nt,17
Cn1c(=O)c(C(=O)NC2CCCCCCC2)c(O)c2ccccc21,1608,-2,1661,8,3217*,50*
N#Cc1c(-c2ccccc2)nc(SCC(=O)Nc2ccccc2)[nH]c1=O,1703,5,1873,6,2166,17
Cc1ccc(NC(=O)CN2C(=O)N/C(=C/c3cc(C)n(-c4ccc(C(=O)O)cc4)c3C)C2=O)cc1,1549,1,1621,5,1781,-2
CC1C(Br)C(=O)NC(=O)N1Cc1ccccc1 (configuration not stated),1461,2,1625,2,1910,21*
CCOC(=O)C1CCN(C(=O)CSc2ccccc2Cl)CC1,1445,3,1667,3,1902,21*
Cc1cccc(N2CCN(Cc3cn(C)nc3-c3ccccc3F)CC2)n1,1479,-1,1656,-4,1768,4
Cc1nc2ncccn2c1-c1csc(Nc2ccccc2)n1,1514,2,1596,5,1937,2
CCOC12NC(=O)CC(=O)N1C(c1ccccc1)=CS2 (configuration not stated),1653,18,2220*,7,1855,10
SMILES,SRC2 TRFRET art,PPARg SRC3 recr,SRC3 TRFRET art,PPARg SRC2 recr,SRC1 TRFRET art,PPARg SRC-1 ag
O=C(CSc1nncs1)Nc1ccc(S(=O)(=O)N2CCCC2)cc1,1537,-3,1674,9,1927,4
CC(=O)c1c(C)[n+]([O-])c2ccc3c(non3O)c12,1981*,-1,1809,7,1946,7
CCC(C)NC(=O)Cn1c(=O)n(CCCC(=O)NCc2ccccc2Cl)c(=O)c2ccccc21 (configuration not stated),1629,5,nt,22*,nt,-2
CCCn1c(O)c(C=Nc2ccccc2)sc1=S,1498,-2,1466,-3,1715,-4
O=C(Nc1nc(-c2nc3ccccc3s2)cs1)C1COc2ccccc2O1 (configuration not stated),1973*,10,1956,17,2597*,9
Cc1cccc(C)c1NC(=S)Nc1c(C)n(C)n(-c2ccccc2)c1=O,1391,-5,1560,-1,1821,26*
Brc1cccc2sc(N3CCCC3)nc12,1430,-3,1496,-7,1788,1
